Results filed as inconclusive are left out. Entries that show only a call come without a potency. Active and inactive are the calls of the source. Calls come from the whole dose curve; as a rule, active = well fitted inhibition curve with a large enough effect; inconclusive = small, poorly fitted or top-dose-only effect; inactive = no such curve, though single readings can be large or run the other way.
What was measured:
[1] = test system: Zika virus NS2B-NS3 protease (unlinked complex); test: Primary screen GU Rhodamine qHTS for Zika virus inhibitors: Unlinked NS2B-NS3 protease assay (AID 1347159); note: nearly all actives have a fitted effect of over 60% in size
In short: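 Percent inhibition came from the 15-min rise in Rhodamine110 fluorescence (1.5 microM substrate, ~15% conversion), normalized to no-inhibitor and no-enzyme wells and Hill-fitted. Unlinked protease, 25 nM, pH 8.0 Tris buffer; compounds up to 114 microM, 15-min preincubation.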

[2] = test system: Zika virus NS2B-NS3 protease (linked construct); test: Primary screen NINDS Rhodamine qHTS for Zika virus inhibitors (AID 1347160); note: nearly all actives have a fitted effect of over 55% in size
In short: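 Rhodamine110-peptide cleavage (1.5 µM substrate) by 25 nM linked NS2B-NS3 enzyme at pH 8.0 (Tris, Tween 20), after 15 min RT preincubation with compounds; 15-min fluorescence change normalized to controls and Hill-fitted.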

Compound	Potency [1]	Potency [2]
COCC(c1ccc(C(F)(F)F)cc1)N1CCN(C2(C)CCN(C(=O)c3c(C)ncnc3C)CC2)CC1C (stereo unspecified)	inactive	inactive
COCCN(C(=O)c1cc(OC)c(OC)c(OC)c1)c1nc(-c2ccccc2)cs1	inactive	inactive
COc1cc(O)cc(/C=C/c2cccc(O)c2)c1	inactive	inactive
COc1cc(N2CCC(N3CCN(C)CC3)CC2)ccc1Nc1ncc(Cl)c(Nc2ccccc2P(C)(C)=O)n1	inactive	inactive
COc1cc(-c2cn(C3CCc4c(F)cccc4N(CC(F)(F)F)C3=O)nn2)ccc1-n1cnc(C)c1 (stereo unspecified)	inactive	inactive
CCOc1ccc(-n2c([C@@H](C)N(Cc3cccnc3)C(=O)Cc3ccc(OC(F)(F)F)cc3)nc3ncccc3c2=O)cc1	inactive	inactive
CC1(NC(=O)c2ccc(C#Cc3cccc(F)c3)cn2)COC1	inactive	inactive
OC1(CN2CCC(COc3noc4cccc(O[C@@H]5CCOC5)c34)CC2)CCOCC1	inactive	inactive
Cc1cc(C)cc(-c2cnc3cc(Cl)c(-c4cccc(O)c4)cc3c2OCCCN)c1	inactive	inactive
CC(=O)OC1CC2(C)C(CCC(C)C23Cc2c(O)cc(CO)c(C=O)c2O3)C(C)(C)C1O (stereo unspecified)	inactive	inactive
C/C1=C\CCC2=CC(OC2=O)C(C)(C)/C=C/C1=O (stereo unspecified)	inactive	inactive
Cc1ccc(NC(=O)C(C)C)cc1C1CCN(Cc2ccc(Oc3ccc(F)c(F)c3)cc2)CC1	inactive	inactive
CC(C)c1cc2c(N3CCN(C4=NCC(C)(C)S4)CC3)ncnc2s1	inactive	inactive
